Data on 40 compounds can be found in PubChem BioAssay (NCI).

Structures are written as SMILES. Compounds without any hit were thinned out: in the full panel of roughly 83,000, 20% have a hit.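 Single-concentration screen, 48 h exposure, 96-well plates. Endpoint: percent growth. Below 10 = active.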 The source made the active and inactive calls.

In this assay the test system is SR leukemia. The assay is described as follows: NCI-60 one-dose screen, 48 h (100 = growth as untreated, 0 = no growth, -100 = all killed). Particulars: 10 µM unless noted.
For `O=C(O)c1nn(-c2ccc(Cl)cc2)nc1N1CCCC1`, the growth is 99% (inactive).

For the compound `COCCNC(=O)Cc1cc(-c2ccc(Cl)cc2)n(-c2ccccc2)c1C`, the growth was 61.9% (inactive). Then `O=C(Nc1ccc(Oc2cccc(F)c2)c(Cl)c1)c1cnccn1`, with 20.8% (inactive); and `CC(=O)[C@H]1CC[C@]2(C)[C@@H]1CC[C@@H]1[C@@]3(C)C/C(=C/c4cccnc4)C(=O)C(C)(C)[C@@H]3CC[C@]12C`, with 40.9% (inactive).

As to `C=C(C)Cn1c(SCC(=O)c2cccs2)nc2sc3c(c2c1=O)CCCC3`, the growth is 44% (inactive).

With `Cc1ccc(C(=O)Nc2ccc(CN3CCN(C)CC3)c(C(F)(F)F)c2)cc1C#Cc1cnc(N)c2ccccc12`, the growth is -8.12% (active). Then `COc1cc(C2CC(c3cccc(Nc4ccncc4)c3)=Nc3c(N)ncnc3N2)cc(OC)c1OC` (stereo not given), with 30.1% (inactive). Consider `CO[C@]12C=C/C(=C(/C(=O)OCc3cccnc3)C(=O)CCCCCCCC[C@]3(OC)C=C/C(=C(/C(=O)OCc4cccnc4)C(=O)CCCCCCCC1)O3)O2`, for which the growth is -20.7% (active).

Consider `CCOC(=O)CSc1nc2sc3c(c2c(=O)n1-c1ccccc1)CCCCC3`, for which the growth is 103% (inactive). As for `CN1CCN(Cc2ccc(NC(=O)c3cncc(C#Cc4cnc(N)c5ccc(C#N)cc45)c3)cc2C(F)(F)F)CC1`, the growth is 20% (inactive). Then `CCOC(=O)C1=C(c2ccccc2)N=C2SC=C(c3cccc([N+](=O)[O-])c3)N2C1c1ccc(O)cc1` (stereo not given), with 109% (inactive); and `CCn1c2ccccc2c2cc(C(O)c3cccc4ncccc34)ccc21` (stereo not given), with 15.5% (inactive). On to `Cc1c(Cl)cccc1NC(=O)c1sc2nc3c(cc2c1N)CCCC3`, for which the growth was 9.71% (active). Then `O=C(/C=C/c1ccco1)Nc1ncc(Cc2ccc(F)cc2)s1`, with 16.1% (inactive).

As for `COc1nc2ccccc2cc1/C=[N+](\[O-])c1ccccc1`, the growth was 21.5% (inactive).

`COc1ccc(-c2ccc(-c3ccc(C(=N)N)o3)o2)cc1`: the growth was -4.13% (active). Regarding `C=C(C[n+]1ccccc1)[C@@H]1CC[C@]2(C(=O)OC)CC[C@]3(C)[C@H](CC[C@@H]4[C@@]5(C)CCC(=O)C(C)(C)[C@@H]5CC[C@]43C)[C@@H]12`, the growth is 84.8% (inactive).

For the compound `COc1cccc(C(=O)Nc2cccc(NC(=O)c3ccccn3)c2)c1`, the growth is 77% (inactive). In the case of `N#CC1=C(N)Oc2c(ccc3cccnc23)C1c1ccccc1` (stereo not given), the growth was 35.2% (inactive). Then `COc1ccc(C2=NN(C=O)C(c3ccc(Oc4nc5c(c(=O)n(C)c(=O)n5C)n4C)c(OC)c3)C2)cc1` (stereo not given), with 83.9% (inactive). Regarding `CCCS(=O)(=O)Nc1cccc(Nc2ncnc3cc(NC(=O)CCl)ccc23)c1Cl`, the growth was 2.37% (active). As for `Cn1cc(-c2csc(-c3cn(C)c4ccc(F)cc34)n2)c2cnccc21`, the growth is -21.5% (active). On to `C=C(C)[C@@H]1CC[C@]2(C(=O)NC(C)=O)CC[C@]3(C)[C@H](CC[C@@H]4[C@@]5(C)CCCNC(C)(C)[C@@H]5CC[C@]43C)[C@@H]12`, for which the growth was -24.5% (active). As for `COc1cccc(CNc2nnc(C)c(C)n2)c1O`, the growth is 102% (inactive). On to `O=C(/C=C/c1ccc(Cl)cc1)c1ccc(-n2cc(CN3CCN(c4cc5c(cc4F)c(=O)c(C(=O)O)cn5C4CC4)CC3)nn2)cc1`, for which the growth was 13.1% (inactive). Then `COc1cccc2cc(N(C)c3nc(C)nc4c3CCC4)ccc12`, with 9.67% (active). Consider `O=C(O)CCCN1C(=O)CSC1=S`, for which the growth was 103% (inactive). Then `Cc1c2cnccc2c(C)c2c1c1cc(C(=O)O)ccc1n2C`, with 18.6% (inactive).

`C=C1C(=O)O[C@H]2[C@H]1CC/C(CNC(=O)/C=C/c1cc(OC)c(OC)c(OC)c1)=C\CC[C@@]1(C)O[C@@H]21`: the growth is -13.8% (active). As for `Cc1nc2ccccc2c(/C=C/c2ccc(Br)cc2)c1C(=O)/C=C/c1ccccc1`, the growth is 13.6% (inactive). Consider `CC(=O)O[C@H]1C[C@@]2(C)[C@@H](C[C@@H](O)[C@H]3[C@@]4(C)CC[C@H](N5CCCC5)[C@@H](C)[C@@H]4CC[C@@]32C)/C1=C(\CCC=C(C)C)C(=O)O`, for which the growth was 24% (inactive).

In the case of `O=C(O)c1cc2ccccc2s1`, the growth was 104% (inactive). On to `CC(=O)OCCOc1cc(Cl)c(Cl)cc1Cl`, for which the growth is 97.2% (inactive). `CCN1CCN(c2nc(NNC(=O)c3ccc(OC)cc3)nc(N3CCN(C(c4ccccc4)c4ccccc4)CC3)n2)CC1`: the growth was -8.03% (active). Turning to `Cc1cc(=O)oc2cc(Oc3nc(-c4ccccc4)cn4c(-c5ccccc5)cnc34)ccc12`, the growth was 54.5% (inactive). On to `CN(Cc1ccccc1)c1nc(Cl)c(C2CC(c3ccc(Cl)cc3)=NN2c2cc(Cl)cc(Cl)c2)s1` (stereo not given), for which the growth was 109% (inactive). For the compound `COC(=O)c1c(C)nc(C)c2c1C(=O)C(Br)=C(NCCCCO)C2=O`, the growth was 46.4% (inactive). Turning to `COc1cc(/C=C/c2cc(/C=C/c3ccc(O)c(OC)c3)n(C(=O)Nc3ccc(C)cc3C)n2)ccc1O`, the growth is -2.07% (active). Regarding `Cc1cc2nc(C(Cl)Cl)nc(-c3ccccc3)n2n1`, the growth was 20.6% (inactive). As to `CN1C(=O)N(C)C2C1NN=c1s/c(=C\c3ccccc3F)c(=O)n12` (stereo not given), the growth is 18.2% (inactive).
